Only some compounds are listed: those with a hit (about 18% of all), similar ones and a draw of the others.
TDP1 cell noCPT – qHTS for Inhibitors of human tyrosyl-DNA phosphodiesterase 1 (TDP1): qHTS in cells in absence of CPT | DT40 Tdp1-/- hTDP1 cells, no CPT, ATP luminescence, 48 h | Potency, µM (top dose mostly 46.2 µM), for the others: at the highest dose activity change, negative = growth inhibition, hits mostly inhibitors | 420,000 tested, 15% active; further: potency means the concentration at half of the fitted maximal effect; on the % scale 0 is the no-effect control and ±100 the full control effect; nearly all actives have a fitted effect of over 55% in size
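Seeded 400 DT40-hTDP1 cells/well (vehicle DMSO, no 20 nM CPT); pinned compounds; ≥48 hr at 37 °C; CellTiter-Glo luminescence as viability measure.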
HepG2 tox – HepG2 cytotoxicity, counter-screen for TGF-b inhibitors; HepG2 CAGA-GFP viability, ATP luminescence, 18 h; Potency, µM (doses to about 46.1 µM), for the others: at the highest dose activity change, negative = cytotoxicity, usual class: cytotoxic; 410,000 tested, 0.76% active; further: potency means the concentration at half of the fitted maximal effect
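CellTiter-Glo luminescence gave cytotoxicity after 18 hours at 37 degrees C. The cells were HepG2 CAGA-GFP in 1% FBS DMEM, stimulated with 500 pg/mL TGF-beta after compound addition. %Activity was normalised to no-cell wells (complete cell-killing) and DMSO (no toxicity), and curves were fitted and classified.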
TGFb SMAD3 inh – inhibitors of TGF-b signaling; HepG2 CAGA-GFP TGF-b/SMAD3 reporter, GFP fluorescence, 18 h; TGF-beta stimulated, 500 pg/mL final; Potency, µM (titrated, usually from 46.1 µM), inactives show at the top dose activity, negative = inhibition, actives largely listed as inhibitors; 410,000 tested, 1.2% active; AID 588855; further: potency means the concentration at half of the fitted maximal effect; on the % scale 0 is the no-effect control and ±100 the full control effect; nearly all actives have a fitted effect of over 65% in size
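Smad-responsive CAGA-GFP expression was quantified in HEPG2 cells exposed to compounds and 500 pg/mL final TGF-beta for 18 h at 37 degrees C; unstimulated wells defined full inhibition.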
TDP1 cell CPT – DT40-hTDP1 cell growth loss with CPT; chicken DT40 Tdp1-/-;hTDP1 cells + 20 nM CPT, ATP luminescence, 48 h; Potency, µM (titrated, usually from 46.2 µM), for inactives: at the highest dose activity change, negative = growth inhibition, hits mostly inhibitors; 420,000 tested, 12% active; further: potency means the concentration at half of the fitted maximal effect; on the % scale 0 is the no-effect control and ±100 the full control effect; nearly all actives have a fitted effect of over 55% in size
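Chicken DT40 Tdp1-/- cells complemented with human TDP1, 400 cells/well, exposed to compounds plus 20 nM camptothecin for at least 48 h at 37 C; viability read as ATP content by CellTiter-Glo luminescence.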
TDP1 block – TDP1 (human) enzyme inhibition. recombinant TDP1, AlphaScreen DNA substrate cleavage. Potency, µM (series often up to 130 µM), for inactives: at the top dose activity change, negative = inhibition, hits mostly inhibitors. 350,000 tested, 0.28% active. AID 485290; further: potency means the concentration at half of the fitted maximal effect; on the % scale 0 is the no-effect control and ±100 the full control effect; nearly all actives have a fitted effect of over 40% in size
Target sequence (Q9NUW8 whole entry, looked up): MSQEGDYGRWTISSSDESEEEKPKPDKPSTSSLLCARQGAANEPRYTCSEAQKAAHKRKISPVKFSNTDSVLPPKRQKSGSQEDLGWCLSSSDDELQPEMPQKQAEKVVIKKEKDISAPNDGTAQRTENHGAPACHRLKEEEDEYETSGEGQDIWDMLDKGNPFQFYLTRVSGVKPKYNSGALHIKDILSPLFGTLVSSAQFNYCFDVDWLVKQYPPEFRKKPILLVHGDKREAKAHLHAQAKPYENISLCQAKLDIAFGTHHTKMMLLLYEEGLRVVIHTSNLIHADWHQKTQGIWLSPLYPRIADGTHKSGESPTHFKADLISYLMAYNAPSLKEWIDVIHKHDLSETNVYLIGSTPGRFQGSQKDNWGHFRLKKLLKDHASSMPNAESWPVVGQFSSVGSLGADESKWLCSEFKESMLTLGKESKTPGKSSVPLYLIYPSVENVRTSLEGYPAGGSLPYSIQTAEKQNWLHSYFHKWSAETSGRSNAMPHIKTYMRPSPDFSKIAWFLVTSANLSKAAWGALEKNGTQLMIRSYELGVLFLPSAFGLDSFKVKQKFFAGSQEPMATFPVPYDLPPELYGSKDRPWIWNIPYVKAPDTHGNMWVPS
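E. coli-derived human Tdp1, 1 nM final. Cpd preinc 15 min RT; substrate 15 nM final, 5 min RT; AS bead mix 10 ug/ml final, 10 min RT. Signal loss = tyrosine-FITC cleavage. No-enzyme wells = max signal.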
IL-1B inflam inh – inflammasome signaling inhibition, IL-1 beta readout | activity change, % at 57.5 µM | 360,000 tested, 4.7% active | THP-1 LPS/ATP IL-1B secretion, AlphaLISA, 16 h; hits give low values | AID 743279; in the data active means activity change below about -50%; inconclusive means mostly about -30% to -49%; further: on the % scale 0 is the no-effect control and ±100 the full control effect
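Secreted IL-1B measured by AlphaLISA bead assay after 16 h compound exposure of THP-1 cells; compounds (final up to 57.5 uM) added 1 h before LPS (250 ng/mL) and ATP (1.25 mM) stimulation; lower signal means less secretion.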
* = called active by the depositor; i = inactive; ? = inconclusive; . = no result shown; [ ] = remark or other dose. Unless noted, the call rests on the fitted dose curve; in most records, active means well fitted curve in the direction sought with a large enough effect; inconclusive means small, poorly fitted or top-dose-only effect, or another doubt; inactive means no such curve, though single readings can be large; an effect the other way counts as inactive or inconclusive.

SMILES	TDP1 cell noCPT	HepG2 tox	TGFb SMAD3 inh	TDP1 cell CPT	TDP1 block	IL-1B inflam inh
CCOC(=O)Cc1csc(NC(=O)c2ccc([N+](=O)[O-])cc2[N+](=O)[O-])n1	-9%	-32%	0%	-25%	4%	16
Cc1ccc2nc(-c3ccccn3)cc(C(=O)N3CCN(c4ncccn4)CC3)c2c1	13µM*	11%	-6%	21µM*	2%	1
COc1ccc(OC)c(CNC(=O)c2ccc(NC(=O)c3nsc4ccccc34)cc2)c1	18µM*	-32%	5%	?	-3%	.
Cc1nc(C)c(CC(=O)N2CCOc3ccc(CN4CCN(c5ccccn5)CC4)cc3C2)s1	7.3µM*	.	.	?	.	.
C=C1/C(=C\C=C2/CCC[C@]3(C)C([C@H](C)CCCC(C)(C)O)CC[C@@H]23)C[C@@H](O)C[C@@H]1O (some centres not stated)	-21%[4.12 µM]	.	.	?	11%	.
CC(C)COc1ccc(CNC(=S)N/N=C/c2ccc([N+](=O)[O-])cc2)cc1	-28%	-56%	-22%	-13%	7%	-15
O=C(N/N=C/c1ccccn1)c1ccccc1	18µM*	-14%	-15%	?	0%	73
Cc1cc(SCC#N)n2nc(C)c(-c3ccccc3)c2n1	-25%	-23%	16%	-29%	11%	-60*
COc1ccccc1Nc1nc(-c2sc(NC(=O)c3ccc([N+](=O)[O-])cc3)nc2C)cs1	.	.	.	.	11%	.
CCN1CN(CCc2ccccc2)CNC1=S	-1%	21%	18%	-4%	3%	25
CN1CCN(C(=O)CCN2C(=O)/C(=C/c3ccccc3Cl)SC2=S)CC1	12µM*	-29%	?	16µM*	6%	-97*
COCc1cc(C)nc(OCC(=O)N/N=C/c2ccc(-c3cc([N+](=O)[O-])ccc3C)o2)c1C#N	?	-1%	-1%	?	0%	-26
COc1cccc(/C=N/n2c(C3CCCCC3)n[nH]c2=S)c1OC	-22%	-47%	-15%	?	.	0
O=C(COc1ccccc1)OCc1cc(-c2ccco2)on1	4%	7%	-1%	-22%	0%	-14
CC(C)COc1ccc(-c2nnc(-c3ccco3)o2)cc1	-22%	-9%	-19%	-28%	1%	-9
COCCOC(=O)C1=C(C)NC(C)=C(C(=O)OC(C)C)[C@H]1c1cccc([N+](=O)[O-])c1	.	.	.	.	4%[21 µM]	.
Cc1ccc(CN2C(=O)C(Cc3ccccc3)Nc3ncnc(N4CCCCC4)c32)cc1 (configuration not stated)	?	-41%	0%	18µM*	5%	-19
Cc1cc(C)cc(-n2c3ccc(NC(=S)NC4CCCCC4)cc3c(=O)n2C)c1	?	-13%	-13%	?	.	-14
CCc1c(C(=O)NCc2ccccc2Cl)[nH]c(C)c1C(C)=O	16µM*	-21%	-7%	23µM*	8%	30
Cc1cc(S(=O)(=O)NCc2nc(N3CCCC3)c3cc(Cl)ccc3n2)c(C)s1	-7%	.	.	-4%[9.04 µM]	.	.
CC(Oc1ccc(Cl)cc1)C(=O)N1CCN(C(=O)c2ccco2)CC1 (configuration not stated)	-12%	2%	-10%	-8%	0%	17
CC(C)(C)NS(=O)(=O)c1ccc(NC(=S)NC(=O)C2CCC2)cc1	?	-22%	0%	?	1%	3
Cc1ccccc1C1CC(=O)Oc2cc(C)c(Cl)c(C)c21 (configuration not stated)	.	.	.	.	-1%	.
COc1ccc(NC(=O)c2oc3ccccc3c2NC(=O)C2CCCCC2)c(OC)c1	-12%	-3%	-25%	10%	1%	.
Nc1[nH]c(C(=O)c2ccccc2)c(-c2ccc(Cl)cc2)c1C(=O)NCc1ccccc1	-16%	.	.	-7%	.	12
SMILES	TDP1 cell noCPT	HepG2 tox	TGFb SMAD3 inh	TDP1 cell CPT	TDP1 block	IL-1B inflam inh
COc1ccc(Cl)cc1Nc1nc(-c2sc(NC(=O)c3ccco3)nc2C)cs1	?	-30%	-2%	?	6%	-8
Cc1ccccc1CC(=O)c1ccc(O)c(C)c1O	?	-6%	?	-21%	.	-55*
COc1ccccc1C(=O)Nc1ccc2nc(N3CCC(C)CC3)cc(C)c2c1	16µM*	-32%	.	?	3%	.
O=C(c1ccc(-c2nnc(-c3ccccc3)o2)cc1)N1CCCCCC1	18µM*	-12%	-4%	10µM*	7%	-6
CC(C)(C)OC(=O)NCc1nnc(-c2cc3ccccc3[nH]2)o1	.	.	.	.	0%	.
COCCCNCCOCCOc1ccc(Cl)cc1C(C)(C)C	10µM*	11µM*	20µM*	16µM*	-6%	-14
CC(C)CC#Cc1ccc2c(c1)O[C@H](CN(C)C(=O)Nc1ccccc1)[C@@H](C)CN([C@H](C)CO)S2(=O)=O	-2%	-18%	-6%	3%	.	0
CCCCCN(C(=O)CCC(=O)OCc1ccccc1F)c1c(N)n(CCCC)c(=O)[nH]c1=O	-29%	4%	0%	-15%	6%	-12
CCOc1ccc(CCN2C(=O)C(=O)N([C@@H](Cc3ccc(O)cc3)CN3CCC[C@@H]3CN3C(=O)C(=O)NC[C@@H]3Cc3ccccc3)C[C@@H]2Cc2ccccc2)cc1	?	-2%	-12%	?	.	?
N=c1c(C(=O)NCCc2ccccc2)cc2c(=O)n3ccccc3nc2n1CCCN1CCOCC1	15µM*	-11%	1%	-26%	6%	-56*
Clc1ccc(-c2nc3nc4ccccc4nc3n2Cc2ccco2)cc1	16µM*	-13%	34%	?	-5%	5
CCOC(=O)c1sc(-c2ccccc2)cc1N	-20%	6%	-16%	5%	-6%	-2
CC1CCN(C(=O)c2ccccc2SCC(=O)NCC2CCCCC2)CC1	-28%	-12%	0%	?	-5%	-4
CC(C(=O)Nc1nc(-c2ccc(F)c(F)c2)cs1)N1C(=O)C2CC=CCC2C1=O (configuration not stated)	23µM*	-4%	-14%	?	1%	-4
O=C(NCCc1csc2nc(-c3ccccc3F)nn12)c1ccccc1C(F)(F)F	9.2µM*	-6%	-7%	7.3µM*	7%	.
CCc1cccc(C)c1NS(=O)(=O)c1c(C(=O)N2CCC(C)CC2)c(C)n(C)c1C	?	-8%	-6%	18µM*	1%	.
CSCCC(NC=O)C(=O)NC(C)C(=O)O (configuration not stated)	0.65µM*	-3%	0%	2.9µM*	.	-22
CCOC(=O)COc1c(Br)cc(/C=C2\SC(=O)N(CC(=O)N3CCCC3)C2=O)cc1OC	-23%	10%	5%	-23%	2%	-51*
C#Cc1cccc(C(=O)NCc2nc(-c3cccc(NC(=O)c4ccccn4)c3)oc2C)c1	23µM*	.	.	?	.	.

High-throughput results (PubChem)
